# From PubChem
# TLR4-MyD88 BLA: TLR4-MyD88 interaction inhibition in cells | HeLa CL3-4 TLR4/MyD88 BLA complementation, FRET ratio | inhibition, % at 8.4 µM | 200,000 tested, 0.18% active; in the data active means inhibition above about 25%;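 further: 0% = vehicle and 100% = reference inhibitor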
# Myeloid diff 2: myeloid differentiation induction; ER-HoxA9 myeloid progenitors, lysozyme-GFP differentiation, flow cytometry; calls only at 10 µM; 360,000 tested, 1% active; AID 624256;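 active means normalized GFP-positive differentiation at or above the plate's own cutoff, the solvent-only control mean plus 3 SD; inconclusive means no clear call, values can overlap the other calls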;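 further: cells exposed to compound for four days before flow analysis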
# TLR9-MyD88 inh: blocks human TLR9 binding to MyD88. inhibition, % at 4.98 µM. Q9NR96+Q99836. AID 504734. CHO BLA complementation TLR9-MyD88, CCF4 FRET ratio. 340,000 tested, 0.21% active;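 active means inhibition above the mean over all tested compounds plus 3 SD, cut at about 21% in these data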;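 further: 0% = DMSO only wells and 100% = clavulanate BLA inhibitor control wells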
# NOD2-RIPK2 inh: blocks binding of human NOD2 to RIPK2. 360,000 tested, 0.38% active. inhibition, % at 4.98 µM. O43353. CHO BLA complementation NOD2-RIPK2, CCF4 ratio; in the data active means inhibition above about 21%;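 further: 0% = vehicle only and 100% = reference blocker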
# ABCB6 inh 2: blocks the human ABCB6 transporter | fluorescence ratio to DMSO, % at 10 µM | 360,000 tested, 0.19% active | K562-ABCB6 porphyrin accumulation, flow cytometry, 1 h; active compounds read low | AID 602162;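 active means fluorescence ratio to DMSO below 75%, the collection mean minus 3 SD; inconclusive means too few cells collected in the well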;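 further: signal is porphyrin accumulated inside mitochondria; 100% equals median channel fluorescence of DMSO control wells; lower ratio means ABCB6 inhibition with less porphyrin fluorescence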
# An asterisk follows results filed as active; i = inactive; ? = inconclusive; / = no result given; + = active, no number. This is a sample that favours compounds with a hit; in the whole collection about 1.7% have one here.
SMILES,TLR4-MyD88 BLA,Myeloid diff 2,TLR9-MyD88 inh,NOD2-RIPK2 inh,ABCB6 inh 2
COc1cccc(Nc2ncnc3sccc23)c1,/,+,-8.9,-8.4,103.0
COc1cc(C2NC(=O)c3ccccc3O2)ccc1OC(C)C (centres undefined),/,+,-4.3,1.4,99.0
Cc1ccc(S(=O)(=O)N2C[C@H]3n4c(=O)ccc(=O)n4C[C@H](OC(=O)NC4CC4)[C@@]3(O)C2)cc1,/,+,-6.7,-0.2,105.0
c1ccc(OCCNc2ccn3nc(-c4ccco4)cc3n2)cc1,/,i,/,-4.3,97.0
CC1CCC/C(=C\Nc2ccc(O)cc2)C1=O (centres undefined),12.8,+,2.1,-4.7,104.0
CCS(=O)(=O)NCCNc1ccc([N+](=O)[O-])cc1,10.6,i,-1.8,-1.2,100.0
COc1ccc2c(c1)c(CC(=O)Nc1cc(C)ccc1C)c(C)n2C(=O)c1ccc(Cl)cc1,-2.2,+,-2.4,4.7,107.0
CCCCNC(=O)CCCn1c(=O)[nH]c2ccc(Br)cc2c1=O,13.1,+,1.8,0.4,97.0
NS(=O)(=O)c1ccc(CCNC(=O)CSc2nc3ccsc3c(=O)n2Cc2ccccn2)cc1,/,i,7.2,3.7,82.0
O=C(OCCOc1ccccc1F)c1cccc(S(=O)(=O)N2CCOCC2)c1,/,+,-12.0,-3.5,100.0
FC(F)(F)c1ccc(NC(=S)NC2CCCCC2)cc1,-4.0,+,-0.6,8.4,100.0
Cc1cccnc1CNC(=O)C1CCC(=O)N(CCc2cccc(F)c2)C1 (centres undefined),/,i,-6.3,-6.9,96.0
CC(=O)N1c2ccc(S(=O)(=O)NCCC(=O)Nc3ccc(F)cc3C)cc2CC1C (centres undefined),/,i,-5.8,2.1,102.0
O=C(NCc1ccco1)C1Cc2c(-c3cccc(F)c3)ccnc2O1 (centres undefined),/,?,/,8.6,100.0
O=C(CNC(=O)c1ccco1)Nc1ccc(N2CCCCCC2)cc1,/,i,1.6,-0.4,99.0
C#CCOCCOCCOCCNc1nc(N2CCN(C(=O)CCCCCCCCCCNC(=O)[C@H]([C@@H](C)CC)n3cc(CCCCN=C(N)N)nn3)CC2)nc(N2CCN(C(=O)CCCCCCCCCCNC(=O)[C@@H]([C@H](C)O)n3cc(C)nn3)CC2)n1,/,i,-2.6,40.5*,100.0
O=S1(=O)CC(N2CC=CC2)CN1Cc1cn(Cc2ccc(F)cc2)nn1 (centres undefined),/,i,/,-5.3,93.0
Fc1ccc(NCc2cn3ccccc3n2)cc1,6.7,+,-9.0,-5.6,121.0
COCCNC(=O)c1cc2c(c(-c3cccc(-c4cc5ccccc5o4)c3)n1)[C@@H](CCO)N(S(=O)C(C)(C)C)C2 (some centres undefined),/,i,/,9.5,116.0
COc1ccc(-n2c(C)nnc2SCC(=O)NC2CC2)cc1,/,i,2.2,-0.3,90.0
CCN(C(=O)c1ccc(C(C)(C)C)cc1)c1nnc(Cn2nnc3ccccc32)s1,-0.9,+,2.7,-0.4,99.0
O=C(NCC(=O)N(Cc1ccco1)C(C(=O)NC1CCCCC1)c1cccnc1)c1cccs1 (centres undefined),4.2,+,7.3,-4.3,99.0
Cc1ccc(-c2nnc(N3CCN(C(=O)COc4cccc(C)c4)CC3)c3ccccc23)cc1,/,+,-0.7,11.6,99.0
C/C(N)=C(/C#N)C(=O)COC(=O)C1CCC(C(C)(C)C)CC1 (centres undefined),8.8,i,4.6,3.0,89.0
CN(CC(=O)Nc1cccc(F)c1)C(=O)CCCc1cccs1,2.5,i,0.1,-4.4,100.0
SMILES,TLR4-MyD88 BLA,Myeloid diff 2,TLR9-MyD88 inh,NOD2-RIPK2 inh,ABCB6 inh 2
CCNc1nc(C)nc2c1oc1ccccc12,-0.3,i,0.3,5.9,67.0*
Cc1ccc(OCC(=O)NNC(=O)C2CSC3(C)CCC(=O)N23)cc1 (centres undefined),/,i,-1.2,2.8,99.0
CCCCc1cc(=O)oc2cc(OCC(=O)NC3CCN(Cc4ccccc4)CC3)ccc12,/,+,1.3,-2.4,94.0
COc1cc(C=NCc2ccccc2)ccc1O,/,i,8.8,1.4,97.0
CCOC(=O)N/N=C/c1c(C)nn(-c2ccccc2Cl)c1Cl,7.3,i,-0.4,2.4,88.0
Cc1ccc(S(=O)(=O)NC2=C(N3CCN(Cc4ccccc4)CC3)C(=O)c3ccccc3C2=O)cc1,-8.8,+,-18.6,-2.6,89.0
COc1ccccc1NS(=O)(=O)c1ccc(O)c(C(=O)OCC(=O)N2c3ccccc3CC2C)c1 (centres undefined),0.1,+,2.8,5.2,506.0
COc1ccc(CNC(=O)CS(=O)CC(=O)O)cc1OC (centres undefined),6.5,i,-4.9,-9.9,100.0
CS(=O)(=O)NN1C(=O)c2ccccc2NC1c1ccccc1O (centres undefined),-4.9,i,-10.0,-5.0,98.0
Nc1c(C(=O)Nc2ccc(S(=O)(=O)N3CCCC3)cc2)sc2nc3cc4c(cc3cc12)CCC4,1.6,+,-0.2,-1.1,147.0
COc1cccc(CNC(=O)COC(=O)CCS(=O)(=O)c2ccc(C)cc2)c1,/,i,-11.6,-4.2,98.0
COC(=O)[C@@]12C[C@@H](CC(=O)NCCCCc3ccccc3)C(=O)N(Cc3ccc4c(c3)OCO4)C1=CCC(C)(C)C2,/,+,/,-12.8,/
CN1/C(=C\C(=S)NC(=O)c2ccccc2Cl)C(C)(C)c2ccccc21,-8.1,+,6.6,0.8,588.0
COc1ccc(CNC(=O)CSc2nnc(NC(=O)c3ccccc3F)s2)cc1,/,i,-6.0,-11.7,99.0
CCCCN1/C(=C/c2ccc3ccccc3[n+]2CC)Sc2ccccc21,19.9,+,/,-6.1,i
C=CCn1c(C)c(/C=C/c2cc[n+](C)cc2)c2ccccc21,/,+,-0.2,-9.0,i
Cc1c(CCOC(=O)CC23CC4CC(CC(C)(C4)C2)C3)sc[n+]1CC(=O)c1ccccc1,9.5,i,-8.4,-3.9,94.0
CC(=O)Oc1ccc2ccccc2c1C(NC(=O)Cc1ccccc1)c1ccc(Cl)cc1 (centres undefined),1.6,i,1.2,-7.3,95.0
COc1cccc(N2CCN(C(C)C(=O)NC34CC5CC(CC(C5)C3)C4)CC2)c1 (centres undefined),/,+,-0.3,7.3,99.0
Oc1cc(-c2ccc(N3CCCCC3)nc2)cc2cccnc12,/,i,15.5,22.3*,97.0
CCCNc1sc(S(=O)(=O)CCC)nc1S(=O)(=O)c1ccc(C)cc1,-4.1,i,-3.8,-9.8,101.0
CC(NC(=O)c1ccco1)C(=O)N1CCc2ccccc2C1 (centres undefined),1.9,+,0.6,9.5,106.0
COc1cccc(C2c3c(-c4ccccc4O)n[nH]c3C(=O)N2Cc2ccco2)c1 (centres undefined),/,i,-2.7,-9.5,103.0
Cc1ccc(-n2c(-c3ccc(Cl)cc3)n[nH]c2=S)c(C)c1,/,+,-10.7,-1.0,100.0
O=C1c2ccccc2S(=O)(=O)N1CC(O)COc1ccc(Cl)cc1 (centres undefined),6.0,i,-3.0,2.2,85.0
CCOc1ccc(CCNC(=O)c2ccc(=O)[nH]c2)cc1OCC,/,i,-5.6,-14.0,100.0
CC(=O)c1coc2ccc(OCC(=O)O)cc12,-3.5,+,-9.7,-2.1,101.0
